Inconclusive results are not listed. Unmarked numbers belong to inactive results. Activity calls are given as the source filed them. The call rests on the fitted dose curve; in most records, active means well fitted cell-killing curve with a large enough effect; inconclusive means small, poorly fitted or top-dose-only effect, or effect the other way; inactive means flat fitted curve, though single readings scatter.
Test system: JEG-3
Assay: Primary qHTS to identify gynecologic anti-cancer compounds using libraries of approved drugs and bioactive compounds (AID 1345084); further: nearly all actives have a fitted effect of over 55% in size
Settings: Gynecologic cancer cell panel viability, ATPlite luminescence, 48 h; series mostly up to 57.5 µM; activity change, negative = cytotoxicity: at the top concentration
How it was run: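 Cytotoxicity screen measuring ATP content by luciferase luminescence. Each compound is applied at five concentrations for 48 h at 37 C with 5% CO2.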
On the % scale 0 is the no-effect control and ±100 the full control effect; potency means the concentration at half of the fitted maximal effect.

For `O=C(NNc1ccccc1)c1ccncc1`, which “activity change, negative = cytotoxicity” value is on record?
The value was 24.1%.

How did the “activity change, negative = cytotoxicity” value turn out when `COc1ccccc1NC(=O)Nc1ccc2ccccc2c1` was run?
Its value is 0.461%.

`CC1OC2OC3C(OCC(O)C3O)OC(=O)C34CCC(C)(C)CC3C3=CCC5C6(C)CC(O)C(OC7OC(CO)C(O)C(O)C7OC7OCC(OC(=O)CC(C)(O)CC(=O)OC1C(OC1OCC(O)C(O)C1O)C2O)C(O)C7O)C(C)(CO)C6CCC5(C)C3(C)CC4O` (centres undefined) was tested. Which “activity change, negative = cytotoxicity” value did it give?
Its value is 0.906% [at 25.3 µM].

For `COc1cc(O)c(C(=O)CCc2ccc(O)cc2)c(O[C@@H]2O[C@H](CO)[C@@H](O)[C@H](O)[C@H]2O)c1`, which “activity change, negative = cytotoxicity” value is on record?
Its value is -2.02% [at 25.3 µM].

For `COc1ccc(Cl)cc1[C@@]1(F)C(=O)Nc2cc(C(F)(F)F)ccc21`, which “activity change, negative = cytotoxicity” value is on record?
Its value is -22%.

How did the “activity change, negative = cytotoxicity” value turn out when `CN(CCCNC(=O)c1ccc2nc3c(c(Cl)c2c1)CCCC3)Cc1ccccc1` was run?
Its value is -10.7%.

With `Cc1ccc2c(Nc3ccc(Cl)cc3)nccc2c1Nc1ncccc1-c1ncnc2nc[nH]c12` as the molecule, how does the “activity change, negative = cytotoxicity” value read?
The value was -11.8%.

With `O=C(NCc1ccc(Oc2ccccc2)cc1)c1nc(-c2cc(Br)c(O)c(Br)c2)no1` as the molecule, how does the “activity change, negative = cytotoxicity” value read?
Its value is -6.41%.

With `O=C(Nc1ccc(F)cc1)N1CCc2ccccc2C1c1ccc(C(F)(F)F)cc1` (centres undefined) as the molecule, how does the “activity change, negative = cytotoxicity” value read?
Its value is -6.2%.

For `CC(C)(C)c1ccc(-c2nc3ccccc3[nH]2)cc1`, which Potency is on record?
Its Potency is 1780 nM (active).

With `C=C(C)C(=O)OC1[C@@H]2C(=C)C(=O)O[C@@H]2C[C@@H](C)[C@@H]2C=CC(=O)[C@@]12C` (some centres undefined) as the molecule, how does the “activity change, negative = cytotoxicity” value read?
The value was 2.06% [at 38.5 µM].

Which “activity change, negative = cytotoxicity” value does the source give for `COc1cc2ncnc(Nc3ccc(Oc4ccccc4)cc3)c2cc1OC` here?
The value was -9.4%.

With `CC1CCC2C(=CCC(O)C2(C)C)C1(C)Cc1c(O)cc(CO)c(C=O)c1O` (centres undefined) as the molecule, how does the “activity change, negative = cytotoxicity” value read?
The value was 3.1% [at 38.5 µM].

How did the “activity change, negative = cytotoxicity” value turn out when `CC1(C)CC23[C@@H]4CC(=O)[C@@H]2COC(=O)[C@@H]3CC[C@H]41` was run?
The value was 1.98%.

Source: PubChem BioAssay (NCATS)
